Most compounds without a hit are left out; they make up all but 3.8% or so of the library.
PLK1 PBD inh: qHTS for Inhibitors of PLK1-PDB (polo-like kinase 1 - polo-box domain): Primary Screen; Plk1 PBD binding of FITC phosphopeptide, fluorescence polarization; Potency, µM, for the others: max response, negative = inhibition, hits mostly inhibitors; 360,000 compounds, 2.8% hits; also: potency is read from the fitted curve at half-maximal effect; series mostly up to about 57 µM; % is scaled to controls: 0 for no effect and ±100 for the full control effect; nearly all actives have a fitted effect of over 65% in size
VDR inh: Inhibitors of the vitamin D receptor (VDR): qHTS; Vitamin D3 receptor (Homo sapiens), P11473; VDR-SRC2-3 peptide fluorescence polarization, 2 h; Potency, µM, for inactives: max response, negative = inhibition, actives largely listed as inhibitors; 400,000 compounds, 0.93% hits; also: potency is read from the fitted curve at half-maximal effect; % is scaled to controls: 0 for no effect and ±100 for the full control effect
Target sequence (P11473 whole entry, looked up): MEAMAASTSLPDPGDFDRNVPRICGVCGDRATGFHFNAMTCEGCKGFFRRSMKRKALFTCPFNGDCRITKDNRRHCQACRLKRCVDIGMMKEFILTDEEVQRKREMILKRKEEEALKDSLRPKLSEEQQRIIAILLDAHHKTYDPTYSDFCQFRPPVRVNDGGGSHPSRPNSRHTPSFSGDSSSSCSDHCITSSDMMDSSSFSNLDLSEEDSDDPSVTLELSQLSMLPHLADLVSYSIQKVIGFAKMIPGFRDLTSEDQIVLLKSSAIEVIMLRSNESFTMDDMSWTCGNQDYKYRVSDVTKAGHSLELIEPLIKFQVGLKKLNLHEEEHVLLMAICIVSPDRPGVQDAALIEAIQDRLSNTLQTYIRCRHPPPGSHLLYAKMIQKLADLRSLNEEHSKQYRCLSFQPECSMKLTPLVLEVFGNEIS
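Compounds are added to VDR with labelled SRC2-3 coactivator peptide and held 2 h at room temperature. Inhibition of the VDR–peptide interaction is then read as a change in fluorescence polarization.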
MBNL1-CUG inh: qHTS Assay for Inhibitors of MBNL1-poly(CUG) RNA binding. AID 2675, 2010. Muscleblind-like protein 1 (Homo sapiens), Q9NR56. 280,000 compounds, 0.036% hits. Potency, µM (titrated, usually from 57.5 µM), without a hit: at the highest dose activity change, negative = inhibition, actives largely listed as inhibitors. TR-FRET MBNL1-His/biotin-(CUG)12 binding, 665/545 ratio; active = well fitted inhibition curve with a large enough effect in the signal ratio, with a control signal flat, not every such curve was filed as active; inconclusive = small, poorly fitted or top-dose-only effect, or effect the other way, or a change in a side signal; inactive = no such curve, though single readings can be large or run the other way; the % refers to the signal ratio; also: potency is read from the fitted curve at half-maximal effect; % is scaled to controls: 0 for no effect and ±100 for the full control effect
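Inhibition of protein-RNA binding appears as loss of TR-FRET between terbium anti-His antibody on MBNL1-His and streptavidin-XL665 on biotin-(CUG)12. Activity is normalized to buffer-only and uninhibited-complex controls.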
KCNH2 WT inh: qHTS for Inhibitors of KCHN2 3.1: Wildtype qHTS; U2OS, BacMam KCNH2, thallium flux FluxOr; active compounds read low; 340,000 compounds, 0.37% hits; Voltage-gated inwardly rectifying potassium channel KCNH2 (Homo sapiens), Q12809; activity change, % at 1.84 µM;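 active = maximum activity change below -70%; inconclusive = maximum activity change between -70% and -50%; inactive = maximum activity change above -50%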; also: % is scaled to controls: 0 for no effect and ±100 for the full control effect
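U2OS cells transduced with wild-type KCNH2 virus are loaded with FluxOr dye for 45 min, and thallium flux is measured in kinetic reads before and after stimulation buffer. Rate constants are normalized to DMSO controls.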
CBFb-RUNX1 inh: qHTS Assay for Compounds Blocking the Interaction Between CBF-beta and RUNX1 for the Treatment of Acute Myeloid Leukemia; Runt-related transcription factor 1 (Homo sapiens) + Core-binding factor subunit beta …; AlphaScreen CBFb-His/RUNX1-biotin binding, biochemical; Potency, µM (titrated, usually from 59.8 µM), without a hit: top-dose activity, negative = inhibition, usual class: inhibitors; 230,000 tested, under 10 active; also: % of control where 0% means no effect
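Interaction loss through any mechanism counts as activity. Pre-formed complex of His-CBF-beta and biotin-RUNX1 (30 nM apiece) is incubated with compound 15 min, then with 50 ng nickel and 50 ng streptavidin beads for 90 min before AlphaScreen detection.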
KCNH2 3.1 block: qHTS for Inhibitors of KCHN2 3.1: Mutant qHTS; U2OS KCNH2 3.1, thallium flux FluxOr; active compounds read low; activity change, % (tested at about 1.8 µM); 340,000 compounds, 0.95% hits; AID 720553, 2013;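 active = maximum activity change below -70%; inconclusive = maximum activity change from -70% to -50%; inactive = maximum activity change above -50%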;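 also: thallium influx rate constant from kinetic fluorescence after stimulation buffer; % is scaled to controls: 0 for no effect and ±100 for the full control effect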
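Channel expression came from 3.1 mutant virus (1.77 x 10^8 /mL) applied to suspended U2OS cells for 4 h. Flux was tracked with FluxOr dye plus Red40 quencher, and kinetic rate constants normalized to controls.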
Starred values were filed as active, the others as inactive; u = inconclusive; x = not tested or not shown; ! = not active in a repeat; [ ] = dose if it differs, or a comment. Unless noted, calls follow the shape of the dose curve; as a rule, active = well fitted curve in the direction sought with a large enough effect; inconclusive = small, poorly fitted or top-dose-only effect, or another doubt; inactive = no such curve, though single readings can be large; an effect the other way counts as inactive or inconclusive.

SMILES	PLK1 PBD inh	VDR inh	MBNL1-CUG inh	KCNH2 WT inh	CBFb-RUNX1 inh	KCNH2 3.1 block
CC(=O)CCc1ccc(OCCCCN2CCC(Cc3ccccc3)CC2)cc1	-7.4%	8.7%	-8.4%	27.2	1.1%	-93.8*
FC(F)(F)c1ccc(NC(=S)NC2CCCCC2)cc1	-4.1%	3.6%	1.2%	-3.4	5.5%	-15.4
Cc1ccc(-c2cn(-c3ccc(Cl)cc3)c(S(=O)(=O)CC(=O)Nc3ccccc3)n2)cc1	x	11.6%	x	x	x	x
CCOC(=O)c1c(C)oc2c1c(CN1CCN(CCO)CC1)c(O)c1ccccc12	1.68µM*	u	10.7%	5.2	5.4%	-5.7
O=C(O)c1cccc(N2C(=O)c3cc([N+](=O)[O-])cc4cc([N+](=O)[O-])cc(c34)C2=O)c1	8.44µM*	56.2µM*	u	0.8	x	4.2
O=[N+]([O-])c1ccccc1-c1ccc(C(=S)N2CCN(c3ccccc3)CC2)o1	23.8µM*	79.4µM*	-2.1%	-16.1	x	12.1
Cc1cc2c(cc1NS(=O)(=O)c1ccc(Br)cc1)n(C)c(=O)c(=O)n2C	x	4.6%	x	x	x	x
N#C/C(=C\c1ccc(-c2ccc(F)cc2)o1)C(=O)Nc1nc(-c2cccs2)cs1	-10.3%	-2.1%	-2.6%	13.4	1.4%	13.1
COc1ccccc1CNC(=O)CSC1=NCCS1	u	u	14.6%	4.0	6.0%	-13.8
NC(=O)c1ccccc1NC(=O)CCc1ccccc1	-9.5%	-0.2%	-0.3%	5.6	-2.4%	2.9
O=C(Nc1cccc(Cl)c1)O/N=C\c1ccncc1	9.47µM*	4.9%	-13.4%	-9.8	2.1%	5.2
COc1ccc(Br)cc1CNC(=O)CSc1n[nH]c(-c2ccccc2)n1	x	14.2%	x	x	x	x
O=C(NC1CCCCC1)n1c(=O)oc2ccc(Cl)cc21	5.97µM*	-0.4%	-1.3%	-7.1	2.8%	15.1
c1coc(CNc2c3c(nc4ncnn24)CCCC3)c1	-5.7%	-7.1%	-8.0%	2.0	-9.4%	-18.4
O=C(COC(=O)c1cccnc1)Nc1cccc(Cl)c1	-3.3%	11.3%	-4.1%	5.5	2.9%	0.2
Cc1ccc(Nc2cc(C)c(O)c(C)c2)cc1	26.7µM*	25.1µM*	-6.7%	9.6	x	55.0
N=C1N(c2ccccc2)C(=S)C(=Nc2ccccc2)N1c1ccccc1	26.7µM*	8.91µM*	x	-70.7*	x	-18.3
CCc1cccc(Nc2cc(C)nc3ncnn23)c1	23.8µM*	-27.6%	-9.9%	-1.7	0.8%[2.36 µM]	4.9
Cc1cc(C(=O)OCC(=O)N2CCOCC2)c2ccccc2n1	15µM*	u	u	-0.6	1.9%	1.6
COc1ccc(C2CC(=O)N3C(=C2C#N)SCC3(O)c2ccccc2)cc1 (centres undefined)	-2.0%	15.3%	u	11.4	-24.0%	5.9
Cc1ccccc1OCC(=O)Nc1ccc([N+](=O)[O-])cc1	-3.3%	-4.1%	5.1%	-168.7*	x	-3.1
O=C(/C=C/c1ccco1)NCC(=O)N/N=C/c1ccc(Cl)cc1	-9.0%	7.5%	13.7%	1.3	-2.8%	-25.1
O=C(Nc1ccc2[nH]c(=S)sc2c1)Nc1ccccc1F	21.2µM*	u	-6.4%	5.0	-10.7%	21.3
Cc1ccc(-c2ccc(/C=N/N=C3/NC(=O)C(CC(=O)O)S3)o2)c([N+](=O)[O-])c1 (centres undefined)	-16.5%	u	u	-3.7	-8.3%	17.3
O=C(Nc1nc(-c2ccccc2)cs1)c1ccc2c(c1)S(=O)(=O)c1ccccc1C2=O	-2.2%	-15.0%	x	1.8	-11.0%	-30.6
SMILES	PLK1 PBD inh	VDR inh	MBNL1-CUG inh	KCNH2 WT inh	CBFb-RUNX1 inh	KCNH2 3.1 block
CC(=O)c1cccc(N2Cc3ccccc3C2=NC(=O)CCl)c1	13.4µM*	-29.8%	u	-3.4	13.6%	21.4
COCCN(Cc1ccc(C)c(Br)c1)C(=O)Cn1cnc(S(=O)(=O)N2CCCC2)c1	9.47µM*	-18.0%	-1.8%	-1.3	x	-4.4
Cc1nc(-c2ccccn2)nc(SCC(=O)c2ccccc2)c1Cl	u	-12.1%	-12.2%	-3.7	-7.3%	-1.6
CCCNC(=O)NC(=O)CSc1ncc(C(F)(F)F)cc1Cl	-7.0%	9.4%	-0.4%	0.1	2.5%	1.5
COc1ccc(C2CC(=O)N(CCCN(C)CCc3ccc(OC)c(OC)c3)C2)cc1 (centres undefined)	-4.8%	-1.5%	-8.9%	x	-9.1%	-17.2
CCOCCCNC(=O)Cn1nc(C)n2c(cc3cc(C)ccc32)c1=O	x	2.2%	x	x	x	x
CCN(CC)c1ccc(C(=C2C=CC(=[N+](CC)Cc3cccc(S(=O)(=O)[O-])c3)C=C2)c2ccc(N(CC)Cc3cccc(S(=O)(=O)O)c3)cc2)cc1	x	12.6µM*	x	x	x	x
COC(=O)c1c[nH]c(=O)c2ccccc12	15µM*	u	13.8%	-2.0	1.2%	-11.2
COCc1ccc(C(=O)NCC2(N3CCCCC3)CCCCC2)cc1	29.9µM*	u	-0.6%	-20.8	x	-27.9
COc1ccccc1N(CC(=O)NC(C)(C)C)S(=O)(=O)c1cccs1	26.7µM*	u	-3.9%	2.4	-0.3%	-4.4
CC[C@@H](C)[C@H](NC(=O)OCc1ccccc1)c1nnc([C@@H](NC(=O)OCc2ccccc2)[C@@H](C)CC)o1	1.7%	9.0%	-6.6%	4.5	0.5%	-85.8*
COc1ccc(CN2C(=O)c3ccccc3C2C(=O)NC2CCCC2)c(OC)c1 (centres undefined)	-4.1%	-8.3%	-5.1%	3.0	6.6%	5.4
CN(C)c1nc(N)c(C#N)c(C#N)c1C#N	26.7µM*	-14.3%	x	-4.6	x	-9.7
NC(=O)c1c(NC(=O)c2ccco2)sc2c1CCC2	-10.6%	15.0%	8.6%	3.6	2.7%	0.7
CCCN(CC1CCCO1)C(=O)CCc1nnc(CCc2ccc(OC)cc2)o1 (centres undefined)	13.4µM*	u	-1.4%	-0.8	x	15.5
Cc1cc(N2C(=O)C(O)=C(C(=O)c3ccco3)C2c2ccc(Cl)cc2)no1 (centres undefined)	-5.9%	-8.1%	141.4%	-10.7	x	14.5

Screening results as filed in PubChem.
